Drawing on PubChem BioAssay AID777 (Sanford-Burnham Center for Chemical Genomics, 2007), this text covers inhibition for 99 compounds.

Structures are written as SMILES. Screen size: about 96,000 compounds; about 19,000 (20%) were called active. Not all results are given here. Unmarked numbers belong to inactive results.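 The calls were made as follows: active = blocking of liver enzyme CYP2C9 beyond about 50% at 5 µM (limit read from the data); inactive = the rest.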

This test deals with Cytochrome P450 2C9 (Homo sapiens) (UniProt P11712). The experiment in a line: blockers of cytochrome P450 2C9 activity – biochemical, luminescence, ADME assay, primary screen (AID 777). The conditions noted are these: CYP2C9 Supersomes, luciferin-H conversion, at 5 µM, stronger effect = higher value.
Cytochrome P450 2C9 (Homo sapiens), sequence (P11712 whole entry, looked up): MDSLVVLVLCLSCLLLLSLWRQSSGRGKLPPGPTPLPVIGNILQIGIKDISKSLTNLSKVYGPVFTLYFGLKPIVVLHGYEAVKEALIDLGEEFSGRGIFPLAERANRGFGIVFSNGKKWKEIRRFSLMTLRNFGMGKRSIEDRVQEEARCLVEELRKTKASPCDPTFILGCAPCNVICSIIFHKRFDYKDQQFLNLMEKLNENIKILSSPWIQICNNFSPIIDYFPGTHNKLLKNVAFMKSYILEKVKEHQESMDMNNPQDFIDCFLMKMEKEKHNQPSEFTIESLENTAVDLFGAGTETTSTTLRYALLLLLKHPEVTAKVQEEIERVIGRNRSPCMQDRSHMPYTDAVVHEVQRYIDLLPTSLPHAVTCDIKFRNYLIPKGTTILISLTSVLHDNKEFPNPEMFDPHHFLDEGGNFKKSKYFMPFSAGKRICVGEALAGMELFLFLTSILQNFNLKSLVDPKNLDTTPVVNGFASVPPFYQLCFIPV
For orientation: inhibition means the drop in the measured response relative to a control, in per cent. Regarding `CC1CC(C)CN(S(=O)(=O)c2cccc(C(=O)N3C(=O)c4cccc(N)c4C3=O)c2)C1` (centres undefined), the inhibition was 13.8%.
The value for `Cn1c(=O)n(C)c(=O)n(CC(=O)N2CCCCC2)c1=O` was -13.7%.
For the compound `COc1ccccc1NC(=O)c1ccc2nc(N3C(=O)CCC3=O)sc2c1`, the inhibition is -32%.
As for `CCOC(=O)CSc1nc2c(c(=O)n(Cc3ccccc3Cl)c(=O)n2C)n1C`, the inhibition was -7.5%.
Under `Cc1ccccc1NC(=O)c1ccccc1` stands 0.6%; under `Cc1ccc(C2(c3ccc(C)cc3)NC(=O)N(Cc3c(C)noc3C)C2=O)cc1`, 60.8% (active).
Under `O=C(Nc1ccccc1C(=O)N1CCOCC1)C1CCC(=O)N1C1CCCC1` (centres undefined) stands -9.2%; under `CC(=O)c1c(N)n(C)c(=O)n(C)c1=O`, 21.6%.
Under `CCOC(=O)c1c(NC(=O)CCC(=O)NCc2ccco2)sc2c1CCCC2` stands 41.9%.
As to `CCOC(=O)N1CCN(Cc2nc(N)nc(Nc3ccc(C)cc3)n2)CC1`, the inhibition was 15.5%.
For the compound `Cc1ccc(-c2nc3ccccc3[nH]2)cc1N`, the inhibition is 40.6%.
Under `Cc1noc(NS(=O)(=O)c2ccc(NC(=O)C34CCC(CC3)C4)cc2)c1C` stands 0.8%; under `Cc1noc(/C=C/N(C)C)c1S(=O)(=O)N1CCCC(C(=O)NCc2ccco2)C1` (centres undefined), 48.9%; under `O=C(/C=C/c1ccco1)Nc1cccc(-c2nc3ccccc3[nH]2)c1`, 81.3% (active).
Under `CN(C(=O)CSc1nc(C2CC2)nc2ccccc12)c1nc(-c2ccccc2)cs1` stands 39.9%; under `CCOC(=O)c1sc(/N=C/Nc2nc(C)c(C(=O)OCC)s2)nc1C`, 29.2%; under `CCCCSc1[nH]c(=O)c(C(=O)OCC)cc1C#N`, 19.4%.
Under `COCCOCCn1cnc2ccccc21` stands 0%; under `NC(=O)COc1ccc2c3c(c(=O)oc2c1)CCCCC3`, -7.4%; under `O=C(c1ccc(-n2cnnn2)cc1)N1CCN(C(c2ccccc2)c2ccccc2)CC1`, 83.4% (active).
In the case of `O=C(O)C1CCCN1S(=O)(=O)c1ccc2c(c1)CCC2` (centres undefined), the inhibition is -48.8%.
Under `Cc1nc2c(-c3ccc(F)cc3)c(C)nn2c(C)c1CCC(=O)NCc1ccco1` stands 24.9%; under `Nn1c(SCC(=O)NC2CCCC2)nnc1-c1ccccc1F`, 8.6%; under `Cc1ccc(C(=O)CSc2nnc(Cn3nnc4ccccc43)n2C)cc1`, 20.6%.
Under `O=C1c2cccnc2C(=O)N1Cc1cccs1` stands 11.6%; under `Cc1ccc(-c2csc(-c3c[nH]c4ccccc34)n2)cc1`, 9.8%.
The value for `CCSc1ccccc1C(=O)NCc1ccc(OC)cc1` was 53.8% (active).
For the compound `CC(=O)NC1=NC(=O)CS1`, the inhibition is 11.7%.
As to `O=C(CSC1=NCCS1)Nc1nc(-c2ccccc2)cs1`, the inhibition was 60.8% (active).
As to `Nc1c(-c2cccc(Cl)c2)cnn1-c1cccc([N+](=O)[O-])c1`, the inhibition is 4.4%.
As to `O=C(Cn1ccc([N+](=O)[O-])n1)NCc1cccs1`, the inhibition was -1.6%.
Turning to `CC1(N2CCOCC2)CC2(O)C(=[N+]1[O-])CCc1nonc12` (centres undefined), the inhibition was 31.8%.
Under `Cc1cccc(C)c1NC(=O)CCS(=O)(=O)c1cccc2nsnc12` stands -1%; under `CCNC(=O)NC(=O)C(C)OC(=O)c1cc(S(=O)(=O)N2CCCCCC2)ccc1OC` (centres undefined), 98.5% (active).
Under `Cc1c(C=O)c2ccccn2c1C(=O)c1ccncc1` stands 40.3%; under `COc1ccc(-c2[nH]nc3c2C(c2ccncc2)C(C#N)=C(N)O3)cc1` (centres undefined), -13%.
As to `O=C(CN(c1ccc2c(c1)OCCO2)S(=O)(=O)c1ccccc1)Nc1ccc2c(c1)OCO2`, the inhibition was 92.2% (active).
The value for `CCCCOc1ccc(-c2ncc(C(=O)OCC)c(N)n2)cc1` was -19.4%.
The value for `CCOC(=O)Nc1ccc2c(c1)N(C(=O)CN1CCN3CCCC3C1)c1ccccc1CC2` (centres undefined) was 0.1%.
Take `CCOC(=O)CSc1nncc2ccc(OC)c(OC)c12`: the inhibition is 4.3%.
As to `Cc1csc2ncc(C(=O)N(Cc3ccccc3)c3ccccn3)c(=O)n12`, the inhibition was 6.4%.
For `COC(=O)c1ccccc1NC(=O)CN(Cc1ccc(Cl)cc1)S(C)(=O)=O`, the inhibition is 55.5% (active).
Turning to `COc1ccc(NC(=O)C(NC(C)=O)C(=O)NCc2ccccc2Cl)cc1` (centres undefined), the inhibition is 37.2%.
Under `O=C(CN1CCN(c2ccc(F)cc2)CC1)Nc1cccc(C(F)(F)F)c1` stands 82.8% (active); under `COc1ccc(C)cc1NC(=O)CCC(=O)Nc1nnc(C(F)(F)F)s1`, 50.2% (active); under `Cc1ccc2c(CSc3nncs3)cc(=O)oc2c1`, 67% (active).
For `Cc1ccc(C(=O)Nc2nnc(-c3ccncc3)s2)o1`, the inhibition is 93.1% (active).
As for `COc1cccc(C(=O)Nc2c3c(nn2-c2cccc(C)c2C)CS(=O)(=O)C3)c1OC`, the inhibition is -6.7%.
With `Cc1ccccc1-c1nnc(SCC(=O)NCc2ccc3c(c2)OCO3)n1C`, the inhibition is 88.6% (active).
Under `Cn1c(N)c(C(=O)COC(=O)C23CC4CC(CC(C4)C2)C3)c(=O)n(C)c1=O` stands 29.6%; under `N#C/C(=C(\O)CCl)c1nnc2n1CCCCC2`, 3.8%.
The value for `Cc1ccc(-n2ncc3c(Nc4cccc(C(=O)O)c4)ncnc32)cc1` was 29.6%; that for `Cc1noc(C)c1C(=O)NC(C)c1ccc2c(c1)OCO2` (centres undefined) was 32.6%; that for `COc1ccc(N2CCN(C(=O)CSc3nnc4ncccn34)CC2)cc1` was 18.5%.
The value for `CCOC(=O)c1c(NC(=S)Nc2ccccc2)sc2c1CCN(C)C2` was 24.5%; that for `Cc1ccc(S(=O)(=O)Cn2nnnc2CN2CCN(Cc3ccc4c(c3)OCO4)CC2)cc1` was 29.7%; that for `Cc1ccc2nc(SCc3nnc(-c4ccccc4[N+](=O)[O-])o3)c(C#N)cc2c1` was 20%.
Consider `Cc1ccc(C2CC(=O)NC(SCC(=O)OCc3ccccc3)=C2C#N)o1` (centres undefined), for which the inhibition was 97% (active).
The value for `O=C(Oc1ccccc1)Oc1ccc2c(c1)oc(=O)c1ccccc12` was -55.2%; that for `CCSc1nc(C)nc2c1oc1ccccc12` was 18.9%; that for `COC(=O)c1ccc(CN(c2ccccc2OC)S(=O)(=O)c2cccs2)o1` was 94.6% (active).
Consider `COc1ccc(N2CCN(C(c3cc4ccc(C)cc4[nH]c3=O)c3nnnn3C3CCCC3)CC2)cc1` (centres undefined), for which the inhibition is 75.7% (active).
Under `COc1ccccc1-n1nnnc1S(=O)(=O)Cc1ccc(Cl)cc1` stands 45.6%.
Under `COCCOC(=O)C1=C(C)N=c2s/c(=C\c3cccs3)c(=O)n2C1c1cccs1` (centres undefined) stands 41.5%; under `COc1cc2ccccc2cc1C(=O)Nc1ccc(S(=O)(=O)Nc2cc(C)on2)cc1`, 3.1%.
With `O=C(c1ccc2c(c1)N(Cc1ccc(F)cc1)C(=O)CS2)N1CCOCC1`, the inhibition is 1.7%.
Regarding `Fc1ccc(-c2ccc(-c3nn4c(-c5ccco5)nnc4s3)o2)cc1`, the inhibition is 7.3%.
Turning to `COc1cc(/C=C2/C(=O)ON=C2C)ccc1OCc1ccccc1F`, the inhibition is -5.4%.
The value for `O=C(Cc1c(F)cccc1Cl)N1CCN(C(=O)c2ccco2)CC1` was 11.7%.
For `O=C(NCc1cccnc1)c1cccnc1Sc1ccc(Cl)cc1`, the inhibition was 39.9%.
`COc1ccc(/C=C2/S/C(=N/N=C3\CC4CCC3(C)C4(C)C)NC2=O)cc1` (centres undefined): the inhibition is -0.8%.
Turning to `CC1CCc2c(c3ccccc3[nH]c2=O)O1` (centres undefined), the inhibition was 35%.
Under `O=C1CCCc2c1nc(-c1cccc(Cl)c1)n2O` stands 11.3%; under `CCOc1ccc(NC(=O)Nc2ccc(N(C)C(C)=O)cc2)cc1`, -6.3%; under `O=C(Nc1c(C(=O)N2CCCCC2)cnn1-c1ccccc1)c1ccco1`, -0.7%.
The value for `Cc1cc(C)c(S(=O)(=O)N2C=CC(C(F)(F)F)=NCC2)c(C)c1` was 13.2%.
Consider `Cc1ccc2cc(C#N)c(SCC(=O)NCC3CCCO3)nc2c1C` (centres undefined), for which the inhibition is -3.8%.
For `CC(C)(C)Oc1ncc(Br)c(OC(C)(C)C)n1`, the inhibition was -16.6%.
`Cc1ccc(N(CC(O)CN2CCCC2)S(=O)(=O)c2ccccc2)cc1` (centres undefined): the inhibition was 27.2%.
Take `C=CCn1c(SCC(=O)/C(C#N)=C(\C)N)nc2sc(C)c(C)c2c1=O`: the inhibition was 38.5%.
Under `Cc1cc(C)c2c(n1)nn1c(-n3ccnc3)cc(C)nc21` stands -4.3%; under `CCOc1ccc2nc(N3CCCN(C(=O)Nc4ccccc4C)CC3)c(C#N)cc2c1`, 98.1% (active).
On to `CC1=NN(Cc2ccccc2)C(=O)/C1=C/c1ccc(N(C)C)cc1`, for which the inhibition is 14.4%.
The value for `CC(Sc1nc2ccccc2c(=O)n1Cc1ccco1)C(=O)c1ccccc1` (centres undefined) was 88.2% (active); that for `CCC(=O)Nc1ccc(C(=O)Nc2ccc3c(c2)C(=O)N(CC2CCCO2)C3=O)cc1` (centres undefined) was 18.8%; that for `O=C(c1cccs1)N(C(=O)c1cccs1)c1ccccn1` was 21.5%.
`COC(=O)[C@H](Cc1ccccc1)NC(=O)Nc1ccc(S(N)(=O)=O)cc1`: the inhibition is 1.6%.
Take `COc1ccccc1N1CCN(C(=O)c2ccc(S(=O)(=O)N3CCCCC3)cc2)CC1`: the inhibition was 45.8%.
Under `CC1CCN(C(=O)Cn2cc(C(=O)c3ccco3)c3ccccc32)CC1` stands 28.3%.
The value for `COc1ccc(-c2nn3c(-c4ccccc4)nnc3s2)cc1OC` was 6.9%; that for `COC(=O)C(NC(=O)c1ccc(OC)cc1)(Nc1ncc(S(=O)(=O)c2ccc([N+](=O)[O-])cc2)s1)C(F)(F)F` (centres undefined) was 66.3% (active); that for `Cc1nc2ccccc2cc1O` was -22.9%.
For the compound `CCOC(=O)N1CC=C2C(C#N)=C(N)C(C#N)(C#N)[C@H](c3cccs3)[C@H]2C1`, the inhibition is 11.7%.
The value for `O=C(c1ccccc1)c1cccn1CC(=O)N1CCN(c2ccc(F)cc2)CC1` was -62.9%; that for `CCOCCc1c(O)nc(SCC(=O)NCc2ccco2)[nH]c1=O` was -8.3%.
Under `CC1=NN(C(C)C)C(=O)C1` stands 12.8%.
Under `O=C(Nc1cccc(OCC(=O)N2CCOCC2)c1)C1CCCCC1` stands -6.8%.
As to `CCN1C(=O)/C(=C\N2CCN(c3cccc(Cl)c3)CC2)SC1=S`, the inhibition is 4.9%.
Regarding `COc1ccc(C(=O)N(Cc2ccc(N(C)C)cc2)C2CCS(=O)(=O)C2)cc1` (centres undefined), the inhibition is -2.3%.
